# Measurements from PubChem BioAssay.
# Calls of active or inactive are those of the source.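 The calls were made as follows, unless noted: active = normalized viability below 100% at a tested concentration; inactive = the rest.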 Where a SMILES comes first, the peptide text is derived from it. The star is where a group is joined. Cbz = O=C(OCc1ccccc1)*; CH2F = FC*
# What was measured:
# [1] = viability loss with induced miR-34 in A549 – imaging, A549 dox-inducible miR-34, nuclei and caspase counts, primary screen (AID 1347080;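 active = compounds whose cell count with miR-34 switched on is under 0.7 times the count with it off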); settings: A549 miR-34 inducible, Hoechst nuclei count, 48 h
# [2] = chitosan synthesis blockers in C. neoformans – flow cytometry, Cibacron Brilliant Red staining (AID 1347148; call rule not given here;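 also: compound exposure lasted three days at 37 degrees C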); settings: Cryptococcus neoformans chitosan, stronger effect = lower value; at 10 µM unless noted
# [3] = drug combination growth inhibition, ovarian cancer – cell-based, oncology-focused library, rucaparib conditional, profiling panel (AID 1508598); settings: patient-derived ovarian cancer cells, CellTiter-Glo viability, 144 h, stronger effect = lower value
# [4] = compounds altering viability of human ES cells (AID 493140; call rule not given here;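 also: cells exposed to compounds for four days before counting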); settings: human embryonic stem cell survival screen; stronger effect = higher value
# [5] = compounds altering circadian rhythm period length – cell-based, LOPAC library, luminescence reporter (AID 2774; call rule not given here;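 also: values are relative to mean of DMSO wells on each plate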); settings: circadian reporter cells, at 7 µM, actives lie on both sides
# [6] = stronger effect = lower value, cell number ratio, induced over uninduced
# [7] = measured here: relative caspase fold change +Dox/-Dox
# [8] = measured here: total cells with miR-34 induction, stronger effect = lower value
# [9] = measured here: total cells without miR-34 induction
compound,measurement,setting,value
COC(=O)C[C@H](NC(=O)[C@H](C)NC(=O)[C@@H](NC(=O)OCc1ccccc1)C(C)C)C(=O)CF (Cbz-Val-Ala-Asp(OMe)-CH2F),fold change,[1]; [6],0.848 (inactive)
same,fold change,[1]; [7],0.772
same,cell count,[1]; [8],5320
same,cell count,[1]; [9],6270
same,fold fluorescence,[2],3.45 [at 107 µM] (inactive)
same,viability,"[3]; at 0.000305 µM, OCI-C5x cells, with rucaparib 10 µM, 100% = cells with rucaparib alone",111% (inactive)
same,viability,"[3]; at 0.000305 µM, OCI-C5x cells, without rucaparib",113% (inactive)
same,viability,"[3]; at 0.000305 µM, OCI-P5x cells, with rucaparib 20 µM, 100% = cells with rucaparib alone",101% (inactive)
same,viability,"[3]; at 0.000305 µM, OCI-P5x cells, without rucaparib",108% (inactive)
same,viability,"[3]; at 0.00122 µM, OCI-C5x cells, with rucaparib 10 µM, 100% = cells with rucaparib alone",113% (inactive)
same,viability,"[3]; at 0.00122 µM, OCI-C5x cells, without rucaparib",122% (inactive)
same,viability,"[3]; at 0.00122 µM, OCI-P5x cells, with rucaparib 20 µM, 100% = cells with rucaparib alone",104% (inactive)
same,viability,"[3]; at 0.00122 µM, OCI-P5x cells, without rucaparib",107% (inactive)
same,viability,"[3]; at 0.00488 µM, OCI-C5x cells, with rucaparib 10 µM, 100% = cells with rucaparib alone",106% (inactive)
same,viability,"[3]; at 0.00488 µM, OCI-C5x cells, without rucaparib",114% (inactive)
same,viability,"[3]; at 0.00488 µM, OCI-P5x cells, with rucaparib 20 µM, 100% = cells with rucaparib alone",102% (inactive)
same,viability,"[3]; at 0.00488 µM, OCI-P5x cells, without rucaparib",112% (inactive)
same,viability,"[3]; at 0.0195 µM, OCI-C5x cells, with rucaparib 10 µM, 100% = cells with rucaparib alone",113% (inactive)
same,viability,"[3]; at 0.0195 µM, OCI-C5x cells, without rucaparib",119% (inactive)
same,viability,"[3]; at 0.0195 µM, OCI-P5x cells, with rucaparib 20 µM, 100% = cells with rucaparib alone",110% (inactive)
same,viability,"[3]; at 0.0195 µM, OCI-P5x cells, without rucaparib",102% (inactive)
same,viability,"[3]; at 0.0781 µM, OCI-C5x cells, with rucaparib 10 µM, 100% = cells with rucaparib alone",110% (inactive)
same,viability,"[3]; at 0.0781 µM, OCI-C5x cells, without rucaparib",120% (inactive)
same,viability,"[3]; at 0.0781 µM, OCI-P5x cells, with rucaparib 20 µM, 100% = cells with rucaparib alone",108% (inactive)
same,viability,"[3]; at 0.0781 µM, OCI-P5x cells, without rucaparib",111% (inactive)
same,viability,"[3]; at 0.313 µM, OCI-C5x cells, with rucaparib 10 µM, 100% = cells with rucaparib alone",104% (inactive)
same,viability,"[3]; at 0.313 µM, OCI-C5x cells, without rucaparib",118% (inactive)
same,viability,"[3]; at 0.313 µM, OCI-P5x cells, with rucaparib 20 µM, 100% = cells with rucaparib alone",96.2% (active)
same,viability,"[3]; at 0.313 µM, OCI-P5x cells, without rucaparib",107% (inactive)
same,viability,"[3]; at 1.25 µM, OCI-C5x cells, with rucaparib 10 µM, 100% = cells with rucaparib alone",117% (inactive)
same,viability,"[3]; at 1.25 µM, OCI-C5x cells, without rucaparib",115% (inactive)
same,viability,"[3]; at 1.25 µM, OCI-P5x cells, with rucaparib 20 µM, 100% = cells with rucaparib alone",103% (inactive)
same,viability,"[3]; at 1.25 µM, OCI-P5x cells, without rucaparib",106% (inactive)
same,viability,"[3]; at 5 µM, OCI-C5x cells, with rucaparib 10 µM, 100% = cells with rucaparib alone",115% (inactive)
same,viability,"[3]; at 5 µM, OCI-C5x cells, without rucaparib",119% (inactive)
same,viability,"[3]; at 5 µM, OCI-P5x cells, with rucaparib 20 µM, 100% = cells with rucaparib alone",106% (inactive)
same,viability,"[3]; at 5 µM, OCI-P5x cells, without rucaparib",108% (inactive)
CC(=O)N[C@@H](CSC/C=C(\C)CCC=C(C)C)C(=O)O,survival,[4],97.5 (inactive)
same,fold change,[1]; [6],0.983 (inactive)
same,fold change,[1]; [7],1.12
same,cell count,[1]; [8],5900
same,cell count,[1]; [9],6000
same,fold fluorescence,[2],5.25 (inactive)
CC1=C(/C=C/C(C)=C\C=C\C(C)=C\C(=O)O)C(C)(C)CCC1,survival,[4],82.2 (inactive)
same,fold change,[1]; [6],0.906 (inactive)
same,fold change,[1]; [7],1.46
same,cell count,[1]; [8],5680
same,cell count,[1]; [9],6260
same,fold fluorescence,[2],4.39 (inactive)
CCCCCCCCCCCCC/C=C/[C@@H](O)[C@H](CO)NC(=O)CCCCCCCCCCCCCCC,survival,[4],62.8 (inactive)
same,fold change,[1]; [6],1.03 (inactive)
same,fold change,[1]; [7],1.04
same,cell count,[1]; [8],5360
same,cell count,[1]; [9],5200
same,fold fluorescence,[2],6.35 (inactive)
NCCNS(=O)(=O)c1cccc2cnccc12,period change,[5],0.39 h (inactive)
same,survival,[4],266 (active)
same,fold change,[1]; [6],1.1 (inactive)
same,fold change,[1]; [7],1.06
same,cell count,[1]; [8],3580
same,cell count,[1]; [9],3260
same,fold fluorescence,[2],3.25 [at 154.2 µM] (inactive)
CCCCC/C=C\C\C=C/C=C/C=C/[C@@H](SCC(NC(C)=O)C(=O)O)[C@@H](O)CCCC(=O)O (stereo partly specified),survival,[4],136 (inactive)
same,fold change,[1]; [6],0.952 (inactive)
same,fold change,[1]; [7],1.06
same,cell count,[1]; [8],5780
same,cell count,[1]; [9],6080
same,fold fluorescence,[2],4.05 [at 1 µM] (inactive)
Nc1cc(N2CCCCC2)nc(N)[n+]1OS(=O)(=O)[O-],fold change,[1]; [6],0.999 (inactive)
same,fold change,[1]; [7],1.39
same,cell count,[1]; [8],5860
same,cell count,[1]; [9],5870
same,fold fluorescence,[2],3.52 [at 172.8 µM] (inactive)
O=Cc1c2[nH]c3ccccc3c2cc2[nH]c3ccccc3c12,survival,[4],124 (inactive)
same,fold change,[1]; [6],0.873 (inactive)
same,fold change,[1]; [7],1.33
same,cell count,[1]; [8],4820
same,cell count,[1]; [9],5520
same,fold fluorescence,[2],4.2 (inactive)
CCCCCC1OC1C/C=C\C/C=C\C/C=C\CCCC(=O)O (stereo unspecified),survival,[4],88.4 (inactive)
same,fold change,[1]; [6],0.949 (inactive)
same,fold change,[1]; [7],1.73
same,cell count,[1]; [8],6230
same,cell count,[1]; [9],6560
same,fold fluorescence,[2],5.49 [at 1 µM] (inactive)
N#Cc1c(-c2ccccc2)no[n+]1[O-],period change,[5],-0.17 h (inactive)
same,fold change,[1]; [6],1.56 (inactive)
same,fold change,[1]; [7],1
same,cell count,[1]; [8],1090
same,cell count,[1]; [9],700
same,fold fluorescence,[2],6.16 [at 267.2 µM] (inactive)
N#CC(C#N)=C(N)/C(C#N)=C/c1ccc2[nH]ccc2c1,survival,[4],107 (inactive)
same,fold change,[1]; [6],1.01 (inactive)
same,fold change,[1]; [7],0.81
same,cell count,[1]; [8],5080
same,cell count,[1]; [9],5030
same,fold fluorescence,[2],3.69 [at 192.8 µM] (inactive)
CCCCC[C@H](O)C/C=C1/C(=O)C=C[C@@H]1C/C=C\CCCC(=O)O,survival,[4],95.5 (inactive)
same,fold change,[1]; [6],0.887 (inactive)
same,fold change,[1]; [7],0.855
same,cell count,[1]; [8],5300
same,cell count,[1]; [9],5980
same,fold fluorescence,[2],4.79 (inactive)
CCCCC/C=C\C/C=C\CC1OC1C/C=C\CCCC(=O)O (stereo unspecified),survival,[4],95.7 (inactive)
same,fold change,[1]; [6],1.01 (inactive)
same,fold change,[1]; [7],1.19
same,cell count,[1]; [8],5810
same,cell count,[1]; [9],5750
same,fold fluorescence,[2],5.26 [at 1 µM] (inactive)
COc1c(C=O)c(O)cc2c1C(=O)c1ccccc1C2=O,survival,[4],93.2 (inactive)
same,fold change,[1]; [6],0.91 (inactive)
same,fold change,[1]; [7],0.797
same,cell count,[1]; [8],2810
same,cell count,[1]; [9],3080
same,fold fluorescence,[2],5.22 [at 177.1 µM] (inactive)
CCCCCCCCCCCCCCCC(=O)N[C@@H](COP(=O)(O)O)C(=O)O,survival,[4],91.8 (inactive)
same,fold change,[1]; [6],0.975 (inactive)
same,fold change,[1]; [7],1.1
same,cell count,[1]; [8],5800
same,cell count,[1]; [9],5940
same,fold fluorescence,[2],4.28 (inactive)
